The record followed here is ChEMBL document CHEMBL3988442, “University of Dundee, Small-Polar-MMV Screening Library” (2021).

Structures are written as SMILES.

This assay concerns the target T1, Methionyl-tRNA synthetase, putative (Leishmania donovani (strain BPK282A1)) (UniProt E9BF75).
T1 sequence (whole entry): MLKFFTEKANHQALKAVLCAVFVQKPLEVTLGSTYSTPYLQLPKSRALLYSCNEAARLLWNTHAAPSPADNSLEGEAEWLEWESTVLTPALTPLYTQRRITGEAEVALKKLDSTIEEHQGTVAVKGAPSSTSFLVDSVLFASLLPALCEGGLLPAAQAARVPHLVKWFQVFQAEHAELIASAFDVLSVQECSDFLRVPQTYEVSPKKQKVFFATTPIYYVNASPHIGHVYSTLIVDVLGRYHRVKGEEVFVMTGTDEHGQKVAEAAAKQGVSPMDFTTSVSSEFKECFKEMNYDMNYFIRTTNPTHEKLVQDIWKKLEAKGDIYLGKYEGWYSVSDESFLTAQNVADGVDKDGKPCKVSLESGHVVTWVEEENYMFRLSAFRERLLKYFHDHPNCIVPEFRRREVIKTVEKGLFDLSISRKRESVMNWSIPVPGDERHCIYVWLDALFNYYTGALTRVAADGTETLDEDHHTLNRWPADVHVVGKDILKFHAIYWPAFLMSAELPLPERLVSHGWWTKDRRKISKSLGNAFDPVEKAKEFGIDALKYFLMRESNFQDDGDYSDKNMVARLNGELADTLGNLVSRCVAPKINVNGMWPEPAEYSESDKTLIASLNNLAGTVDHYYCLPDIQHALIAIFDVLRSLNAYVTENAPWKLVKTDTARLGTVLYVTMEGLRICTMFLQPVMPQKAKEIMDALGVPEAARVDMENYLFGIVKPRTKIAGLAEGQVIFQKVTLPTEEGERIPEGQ
As to the kind of experiment: Leishmania donovani Methionine tRNA synthetase (LdMetRS):v7. Dose response assay. In kind it is functional. Also on record: conc 80 nM, time 150 minutes.

For `NC(=O)c1cccnc1Nc1cccc(C(F)(F)F)c1`, the PXC50 was less than 4 (MAX_EFFECT 7.210626186), less than 4 (MAX_EFFECT 13.42975207) and less than 4 (MAX_EFFECT 16.74008811).

With `CC1COc2ccccc2N1C(=O)CCc1cscn1` (stereo not given), the PXC50 by setting is: (MAX_EFFECT 3.401360544) less than 4; (MAX_EFFECT 4.347826087) less than 4; (MAX_EFFECT 6.479859895) less than 4.

As to `Cn1ncc2c(NCCc3nnn[nH]3)nc(Nc3ccc(F)c(F)c3)nc21`, the PXC50 by setting is: (BOTTOM 6.583334695, HILLSLOPE 0.991501174, MAX_EFFECT 88.67924528, TOP 94.6320251) 5.11; (BOTTOM -5.664940327, HILLSLOPE 0.831663104, MAX_EFFECT 86.00508906, TOP 96.34066377) 5.16; (BOTTOM -7.167085921, HILLSLOPE 0.718342131, MAX_EFFECT 85.0877193, TOP 100.1570552) 5.14.

In turn, `Cc1nc(C)n(CC2CCCN2Cc2nc(C)c3ccccc3n2)n1` (stereo not given) yielded a PXC50 (BOTTOM 0.925302431, HILLSLOPE 1.017320837, MAX_EFFECT 67.36111111, TOP 99.90284223) of 4.31; a PXC50 (BOTTOM 1.588399375, HILLSLOPE 1.270951942, MAX_EFFECT 69.49740035, TOP 100.0) of 4.3; a PXC50 (BOTTOM 6.646518839, HILLSLOPE 0.950758055, MAX_EFFECT 62.41610738, TOP 100.0) of 4.2.

Regarding `CN(C)S(=O)(=O)c1cccnc1Nc1cccc(C(F)(F)F)c1`, the PXC50 runs as follows: (MAX_EFFECT 3.964757709) less than 4; (MAX_EFFECT 9.867172676) less than 4; (MAX_EFFECT -2.272727273) less than 4.

Turning to `COc1ccccc1CN1CCC(c2nn(CCN)c3nccnc23)C1` (stereo not given), the PXC50 reads like this: (BOTTOM 6.910506635, HILLSLOPE 2.152998005, MAX_EFFECT 63.75838926, TOP 91.48778108) 4.15; (BOTTOM -1.343168311, HILLSLOPE 1.212343279, MAX_EFFECT 59.72222222, TOP 92.89137202) 4.23; (BOTTOM -1.505582699, HILLSLOPE 1.035538343, MAX_EFFECT 55.28596187, TOP 100.0) 4.07.

`CC(C)c1nc2c(n1C)CCN(Cc1nc(-c3cccnc3)no1)C2`: the PXC50 was 4.04 (BOTTOM 2.671185226, HILLSLOPE 0.615272847, MAX_EFFECT 58.33333333, TOP 100.0); less than 4 (MAX_EFFECT 45.45454545); less than 4 (MAX_EFFECT 45.58058925); less than 4 (MAX_EFFECT 47.65100671); less than 4 (MAX_EFFECT 48.17658349).

As to `COc1cccc(-c2noc3c2CN(c2ncnc4c2CCC4)CC3)c1`, the PXC50 is, setting by setting: (MAX_EFFECT 38.4057971) less than 4; (MAX_EFFECT 40.13605442) less than 4; (MAX_EFFECT 45.70928196) less than 4.

`Cn1cccc1C1CCCCCN1C(=O)c1ccc(NC2CC2)nc1` (stereo not given) showed a PXC50 (BOTTOM 0.111908338, HILLSLOPE 1.39754326, MAX_EFFECT 51.12651646, TOP 100.0) of 4.03; a PXC50 (BOTTOM 4.752718183, HILLSLOPE 1.435645002, MAX_EFFECT 69.44444444, TOP 100.0) of 4.25; a PXC50 (BOTTOM 4.940186034, HILLSLOPE 1.180279811, MAX_EFFECT 63.75838926, TOP 100.0) of 4.18; a PXC50 (MAX_EFFECT 37.16108453) of less than 4; a PXC50 (MAX_EFFECT 39.73128599) of less than 4.

For `CCNc1nc(Nc2ccc(F)c(F)c2)nc2c1cnn2C`, the PXC50 is 5.04 (BOTTOM 1.995747486, HILLSLOPE 0.878307732, MAX_EFFECT 82.01754386, TOP 90.74385953); 5.21 (BOTTOM -0.278671712, HILLSLOPE 0.874738485, MAX_EFFECT 76.33587786, TOP 84.21903162); 4.93 (BOTTOM -9.286701073, HILLSLOPE 0.734415983, MAX_EFFECT 80.15414258, TOP 112.1235893).

Regarding `O=C(O)CC1COCCN1C(=O)C1(c2ccc(Cl)cc2)CCC1` (stereo not given), the PXC50 reads like this: (MAX_EFFECT 1.360544218) less than 4; (MAX_EFFECT 1.449275362) less than 4; (MAX_EFFECT 4.378283713) less than 4.

Consider `Cn1ncc2c(NCCO)nc(Nc3cccc(OC(F)(F)F)c3)nc21`, for which the PXC50 by setting is: (MAX_EFFECT 13.77672209) less than 4; (MAX_EFFECT 18.02575107) less than 4; (MAX_EFFECT 24.6628131) less than 4.

`Cc1nc(CN(C)CC2CCCN2c2cccnn2)nc2ccccc12` (stereo not given) yielded a PXC50 (BOTTOM 6.94309251, HILLSLOPE 1.363298468, MAX_EFFECT 83.49834983, TOP 100.0) of 4.46; a PXC50 (BOTTOM 8.751319867, HILLSLOPE 2.615595336, MAX_EFFECT 78.85304659, TOP 100.0) of 4.21; a PXC50 (BOTTOM -1.910835363, HILLSLOPE 2.399208882, MAX_EFFECT 79.71014493, TOP 90.01694606) of 4.37.

Regarding `NCC1CCN(C2CCN(c3ccc(-c4ccco4)cc3)CC2)C1` (stereo not given), the PXC50 reads like this: (BOTTOM 4.43866672, HILLSLOPE 0.884621075, MAX_EFFECT 64.49275362, TOP 100.0) 4.31; (BOTTOM 4.60090898, HILLSLOPE 1.046241477, MAX_EFFECT 65.98639456, TOP 92.93543159) 4.34; (BOTTOM 4.64806131, HILLSLOPE 0.783599422, MAX_EFFECT 54.46584939, TOP 100.0) 4.09.

For `Cc1cc(C)n(-c2nc(N3CCCC(O)C3)c3c4c(sc3n2)CCCC4)n1` (stereo not given), the PXC50 is less than 4 (MAX_EFFECT 1.492537313), less than 4 (MAX_EFFECT 6.004140787), less than 4 (MAX_EFFECT 6.832298137) and less than 4 (MAX_EFFECT 7.036247335).
